This note sets out measurements from PubChem BioAssay (NCI).

About 83,000 compounds went through this panel and 20% of them were active in at least one assay; those are over-represented in the sample as a whole.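 Percent growth is the endpoint: 0 to 100 indicates growth inhibition (40 means 60% inhibition), 0 means no net growth, and negative values indicate cell death.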 Values without a mark were called inactive. Activity calls are given as the source filed them. How the source made its calls: active means growth percent below 10; inactive means the rest.

Holding throughout (assay): NCI-60 one-dose screen, 48 h (100 = growth as untreated, 0 = no growth, -100 = all killed)
Holding throughout (conditions): 10 µM unless noted

In assay [1] the test system is HCT-15 colon.
Assay [2] concerns HT29 colon.
Assay [3] has as its system SNB-75 CNS.
Assay [4] concerns SNB-19 CNS.
For assay [5], the system named is U251 CNS.
Assay [6] concerns PC-3 prostate.
The test system of assay [7] is SK-MEL-5 melanoma.
The test system of assay [8] is UACC-62 melanoma.
The subject of assay [9] is LOX IMVI melanoma.
For assay [10], the system named is SK-MEL-28 melanoma.
For assay [11], the system named is SK-MEL-2 melanoma.
For assay [12], the system named is EKVX NSCLC.
The subject of assay [13] is SN12C renal.
The subject of assay [14] is UO-31 renal.
The subject of assay [15] is TK-10 renal.
Assay [16] relates to ACHN renal.
The test system of assay [17] is CAKI-1 renal.
Assay [18] relates to A498 renal.
Assay [19] deals with CCRF-CEM leukemia.
Assay [20] relates to MOLT-4 leukemia.

Consider `COc1ccc(-c2csc(NC(=O)CSc3nc(-c4ccccc4)cc(=O)[nH]3)n2)cc1`, for which the growth in assay [1] was 70.9%; in assay [2], 85.9%; in assay [3] it was 82.3%; in assay [4], 70.1%; in assay [5], 79.7%; in assay [6], 66.5%. Also, the growth is -16.5% (active) in [7]; 58.7% in assay [8]; 66% in assay [9]; 90.6% in assay [10]; 59.7% in [11]; 58.1% in assay [12]. The growth in assay [13] was 80.3%; in assay [14], 65.6%; in assay [15], 78.9%; in assay [16] it was 63%; in assay [17] it was 74.7%; in assay [18], 64.7%. Also, the figures for the growth in assay [19] and in assay [20] were 57.9% and 14.4%, respectively.
In the case of `O=C(Nc1nc2ccc(F)cc2s1)c1cccnc1Nc1ccc(Cl)cc1`, the growth is 29% in assay [1]; 30.1% in assay [2]; 62.2% in assay [3]; 26.4% in [4]; 21.6% in assay [5]; 14% in [6]. Also, the growth in assay [7] is 5.56% (active); in assay [8] it was 28.4%; in [9], 48.3%; in [10] it was 61.9%; in assay [11] it was 54.4%; in [12], 9.81% (active). Moreover, the growth in assay [13] was 17.9%; in [14], 56.2%; in [15] it was 27.4%; in [16] it was 38.8%; in [17], 20.2%; in assay [18] it was 17.9%. Moreover, the results for the growth in assay [19] and in assay [20] were 5.11% (active) and 16.6%, respectively.
For the compound `COc1cc(-n2cc(-c3cc(O)c(C/C=C(\C)CCC=C(C)C)c(O)c3)nn2)cc2c1O[C@]1(C)CC[C@@H](O)C(C)(C)[C@H]1C2`, the growth in assay [1] is -12.2% (active); in [2] it was -34.6% (active); in assay [3] it was 7.34% (active); in assay [4], 32.5%; in assay [5] it was 4.31% (active); in assay [6] it was 16.2%. Further, the growth in assay [7] is -61.4% (active); in assay [8] it was -30.2% (active); in assay [9], -79.9% (active); in assay [10] it was 35.7%; in assay [11], -17.1% (active); in [12], 28%. Further, the growth is 24.9% in assay [13]; -53.8% (active) in assay [14]; 40.2% in [15]; 16.6% in assay [16]; 12% in assay [17]; 10.7% in [18]. Besides, the results for the growth in assay [19] and in assay [20] were 0.511% (active) and -0.403% (active), respectively.
With `CCN(CC)c1nc(SCc2ccccc2Cl)ncc1C`, the growth in assay [1] is 96.4%; in [2], 107%; in assay [3], 97.8%; in assay [4] it was 96.4%; in [5], 92.6%; in assay [6], 89.9%. Also, the growth in [7] is 83.8%; in assay [8], 81.2%; in assay [9], 95.9%; in assay [10], 118%; in [11] it was 118%; in [12], 101%. Besides, the growth in assay [13] was 96.7%; in assay [14], 102%; in assay [15] it was 117%; in assay [16], 108%; in assay [17], 88.8%; in assay [18] it was 91.2%. For the same compound, the results for the growth in [19] and in assay [20] were 92.7% and 105%, respectively.
Consider `Brc1ccc2[nH]cc(-c3nonc3-c3c[nH]c4ccccc34)c2c1`, for which the growth is 19.5% in [1]; 11.2% in assay [2]; 46.5% in assay [3]; 63.8% in [4]; 43.3% in assay [5]; 35.2% in assay [6]. In addition, the growth in assay [7] was 59.7%; in assay [8], 39.2%; in assay [9] it was 2.2% (active); in [10], 77.6%; in assay [11] it was 54%; in assay [12], 28.4%. The growth in assay [13] was 57.1%; in assay [14], 30.4%; in [15] it was 41.7%; in assay [16] it was 34.2%; in assay [17], 25.3%; in [18], 43%. Also, the results for the growth in [19] and in assay [20] were 38.8% and 27%, respectively.
`O=Cc1ccc([N+](=O)[O-])s1`: the growth in assay [1] was 48.7%; in assay [2], 55.4%; in assay [3] it was 85.8%; in assay [4], 91.4%; in [5], 89.6%; in [6] it was 92.6%. Also, the growth is 102% in [7]; 80.2% in [8]; 85.8% in [9]; 99.5% in assay [10]; 107% in [11]; 114% in [12]. Moreover, the growth in assay [13] is 84.1%; in assay [14] it was 89.8%; in assay [15], 112%; in assay [16], 90.8%; in assay [17] it was 100%; in assay [18] it was 94.5%. Also, the growth was 88.2% in [19] and 88.3% in assay [20].
With `S=C1CCSC(=S)N1CCCN1C(=S)CCSC1=S`, the growth in assay [1] is 51.4%; in [2] it was 67.8%; in assay [3] it was 70%; in assay [4], 89.7%; in assay [5], 83.2%; in [6] it was 69.1%. Also, the growth in [7] is 91.5%; in [8], 50.4%; in assay [9], 38.2%; in [10] it was 86.6%; in assay [11], 96.1%; in assay [12], 101%. Moreover, the growth in assay [13] is 75.6%; in [14], 45.1%; in [15] it was 66%; in [16], 44.4%; in [17], 58.9%; in assay [18], 102%. The growth was 16.7% in assay [19] and 30.1% in assay [20].
For `O=C(c1ccc(Cl)cc1)N1CCN(c2ccnc3cc(Cl)ccc23)CC1`, the growth in [1] was 95.5%; in assay [2], 81.7%; in assay [3] it was 110%; in [4], 84.2%; in assay [5], 78.7%; in assay [6], 80%. In addition, the growth in assay [7] is 90.8%; in assay [8], 71.5%; in assay [9], 103%; in [10] it was 99.6%; in assay [11], 88.9%; in [12] it was 96.4%. Moreover, the growth is 91.2% in [13]; 58% in assay [14]; 108% in assay [15]; 85.8% in assay [16]; 85.7% in assay [17]; 55.6% in assay [18]. The growth in [19] was 90.9%; in [20], 87.1%.
